Assay [1] can be described thus: growth inhibition, single agents and combos, ICB984, cell-based, cisplatin or BGB combos, synergistic combos for chromothripsis tumors (AID 1671451).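 Further: cells exposed for 96 hours before readout; 0% = vehicle DMSO and 100% = killing by high DMSO.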 Conditions: ICB984 medulloblastoma cells, drug combinations, stronger effect = higher value.
Assay [2] in a line: growth inhibition, single agents and combos, HTB85, cell-based, BGB or cisplatin IC20 combos, synergistic combos for chromothripsis tumors (AID 1671453; in the data active means inhibition above about 80%;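 further: cells exposed for 96 hours before readout; 0% = vehicle DMSO and 100% = high DMSO killing control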). Conditions: HTB85 osteosarcoma cells, drug combinations, stronger effect = higher value.
The nature of assay [3]: growth inhibition, MDA-MB-436, cell-based, BGB or cisplatin combos, synergistic combos for chromothripsis tumors (AID 1671458; call rule not given here;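 further: cells exposed for 96 hours; 0% = vehicle DMSO and 100% = killing by high DMSO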). Conditions: MDA-MB-436 breast carcinoma growth inhibition, drug combinations, stronger effect = higher value.
The nature of assay [4]: BT084 cell growth, single and combined drugs, ICGC_MB145, cisplatin and BGB IC40 combos (AID 1671461; in the data active means inhibition above about 80%;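 further: cells exposed to drugs for 96 hours; 0% = vehicle DMSO and 100% = high DMSO full killing control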). Conditions: BT084 medulloblastoma cells, drug combinations, stronger effect = higher value.
Assay [5] in a line: RCMB18 cell growth, single agent and combined, cisplatin and BGB IC40 combos (AID 1671462; in the data active means inhibition above about 80%;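 further: cells exposed to compound for four days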). As to conditions: RCMB18 medulloblastoma cells, stronger effect = higher value.
Assay [6] in a line: viability loss in pontine glioma line – cell-based, SU-DIPG-XVII, MIPE5.0, CellTiter-Glo, qHTS, dose response (AID 1347060).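 On AC50: cells exposed to compound for 48 hours before viability readout.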 Conditions: CellTiter-Glo ATP luminescence. Background: ATP-based viability assays read luminescence as a measure of living cells.
Assay [7] can be described thus: viability loss in pontine glioma line – cell-based, SU-DIPG-XIII, MIPE4.0, CellTiter-Glo, qHTS, dose response (AID 1347061; cut-off not given, nearly all actives have AC50 up to about 37 µM;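 further: cells exposed to compound for 48 hours before readout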). Conditions: CellTiter-Glo ATP luminescence.
Assay [8] is described as follows: viability loss in pontine glioma line – cell-based, JHH-DIPG-1, MIPE4.0, CellTiter-Glo, qHTS, dose response (AID 1347062; cut-off not given, nearly all actives have AC50 up to about 27 µM;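 on AC50: cells exposed to compound for two days before readout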). As to conditions: JHH-DIPG-1 viability, CellTiter-Glo ATP luminescence.
A short description of assay [9]: viability loss in pontine glioma line – cell-based, SU-DIPG-IV, MIPE4.0, CellTiter-Glo, qHTS, dose response (AID 1347063; cut-off not given, nearly all actives have AC50 up to about 30 µM;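 further: compound exposure lasted 48 hours before the viability readout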). As to conditions: CellTiter-Glo ATP luminescence.
A short description of assay [10]: viability loss in pontine glioma line – cell-based, SU-DIPG-XIII, MIPE5.0, CellTiter-Glo, qHTS, dose response (AID 1347064; cut-off not given, nearly all actives have AC50 up to about 23 µM;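 on AC50: cells exposed to compound for 48 hours before the viability read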). As to conditions: CellTiter-Glo ATP luminescence.
Assay [11] is described as follows: viability loss in pontine glioma line – cell-based, SU-DIPG-XXV, MIPE5.0, CellTiter-Glo, qHTS, dose response (AID 1347065).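 Further: cells exposed to compound for 48 hours before ATP readout.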 As to conditions: CellTiter-Glo ATP luminescence.
Assay [12] can be described thus: JHH-DIPG-1 glioma cell viability, MIPE5.0 library, CellTiter-Glo luminescence, qHTS (AID 1347067).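 Further: cells exposed to compound for 48 hours before readout.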 As to conditions: JHH-DIPG-1 glioma viability, CellTiter-Glo ATP luminescence.
Assay [13] in a line: growth inhibition of DIPG cells – cell-based, MIPE5.0 library, qHTS (AID 1347068; cut-off not given, nearly all actives have IC50 up to about 30 µM). Conditions: SU-DIPG-XXV viability. For orientation: Quantitative high-throughput screening tests each substance at several concentrations.
A short description of assay [14]: viability loss with induced miR-34 in A549 – imaging, A549 dox-inducible miR-34, nuclei and caspase counts, primary screen (AID 1347080;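 active means compounds whose cell count with miR-34 switched on is under 0.7 times the count with it off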). As to conditions: A549 miR-34 inducible, Hoechst nuclei count, 48 h.
Assay [15] is described as follows: MELAS cybrid and Rieske KO viability enhancers – cell-based, MELAS cybrids, Rieske KO mouse fibroblasts, CellTiter-Glo, primary screen (AID 1508586;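 active means mean z-score across replicates of 1.96 or higher in either the MELAS or the Rieske mutant cell line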;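 further: z relative to plate mean and SD of compound and empty wells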). As to conditions: low glucose.
A short description of assay [16]: growth inhibition of DIPG cells – cell-based, MIPE4.0 library, CellTiter-Glo luminescence, qHTS (AID 1347066; cut-off not given, nearly all actives have AC50 up to about 30 µM;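 further: cells exposed to compound for 48 hours before readout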). Conditions: SU-DIPG-VI viability, CellTiter-Glo ATP luminescence.
A short description of assay [17]: compounds altering HSF1 focus formation in cells – imaging, Selleck Cancer Library (AID 1347162; in the data active means plate-normalised HSF1 focus index below about 0.46). As to conditions: human cells, HSF1 nuclear foci imaging, at 10 µM; SSMD: measured here: HSF1 foci SSMD mean; cell count: measured here: cell number; plate-normalised HSF1 focus index: stronger effect = lower value.
Setting [18] is: stronger effect = lower value, cell number ratio, induced over uninduced.
Where [19] appears, read: measured here: relative caspase fold change +Dox/-Dox.
Setting [20] is: measured here: total cells with miR-34 induction, stronger effect = lower value.
Setting [21] is: measured here: total cells without miR-34 induction.
Setting [22] is: MELAS cybrid survival, CellTiter-Glo 48 h, stronger effect = higher value.
[23] abbreviates: Rieske KO mouse fibroblast survival, CellTiter-Glo 72 h.

From PubChem BioAssay come the findings set out here.

“And” between values parts separate entries of the source, which are not always exact repeats. Identical values can stand only once. Inconclusive results are not listed. The source made the active and inactive calls. Unless noted, cut-off not given; nearly all actives show AC50 up to about 26 µM.

What is called inhibition is the change of the read-out against control, counted positive when it falls. For the molecule `CCCCc1nc2cc(/C=C/C(=O)NO)ccc2n1CCN(CC)CC`, the inhibition is -38.4% in assay [1] (cisplatin combo, at 0.5 µM); -16.6% in assay [1] (cisplatin combo, at 5 µM); -44.4% in assay [1] (measured here: 5 uM single agent, at 5 µM); 60.4% (inactive) in assay [2] (at 0.5 µM); 56% in assay [2] (measured here: with BGB IC20, at 0.5 µM); 99.8% in [2] (measured here: with BGB IC20, at 5 µM). The inhibition in assay [2] (measured here: with cisplatin IC20, at 0.5 µM) was 61.5%; in [2] (measured here: with cisplatin IC20, at 5 µM) it was 99.9%; in assay [2] (single agent, at 5 µM) it was 99.7%; in assay [3] (at 0.5 µM), 23.8% (inactive); in [3] (measured here: BGB combination, at 0.5 µM), 18.7%; in [3] (measured here: BGB combination, at 5 µM), 52.6%. Also, the inhibition in assay [3] (measured here: cisplatin combination, at 0.5 µM) is 13.3%; in assay [3] (measured here: cisplatin combination, at 5 µM), 61.6%; in [4] (at 0.5 µM), 51.2% (inactive); in [4] (cisplatin combination, at 0.5 µM) it was 62.4%; in [4] (cisplatin combination, at 5 µM), 101%; in assay [4] (measured here: BGB IC40 combination 0.05 uM, at 0.05 µM), -12.4%. Besides, the inhibition is 107% in [4] (single agent, at 5 µM); 35.2% (inactive) in assay [5] (at 0.5 µM); 93.7% in assay [5] (cisplatin combo, at 5 µM); 11.4% in assay [5] (measured here: BGB IC40 combination, at 0.05 µM); 47.6% in assay [5] (measured here: combination with cisplatin, at 0.5 µM); 89.4% in assay [5] (single agent, at 5 µM).

By AC50 is commonly meant the concentration at which the activity in the assay is half-maximal. On to `CCc1c(O)cc(O)c(C(=O)c2ccc(OCCN3CCOCC3)c(OC)c2)c1CC(=O)N(CCOC)CCOC`, for which the AC50 in assay [6] was 0.235 µM (active); in [7] it was 3.32 µM (active); in assay [8], 0.372 µM (active); in assay [9] it was 1.32 µM (active); in [10] it was 0.833 µM (active); in [11] it was 0.742 µM (active). For the same molecule, in [12], the AC50 was 0.742 µM (active). Besides, the outcome in assay [13] was inactive. The fold change was 1.03 (inactive) in assay [14] (setting [18]) and 0.454 in [14] (setting [19]). For the same molecule, the cell count in [14] (setting [20]) came to 3640; in [14] (setting [21]) it was 3520. Besides, the z-score in assay [15] (setting [22]) is -0.316 (inactive); in [15] (setting [23]), 0.722.

On to `C[Se]CCC(N)C(=O)O` (stereo not given), for which the outcome in [6], in [7], in assay [8], in assay [9], in [10] and in [16] was inactive. The outcome in assay [12] and in assay [13] was inactive.

In the case of `COc1ccccc1N1CCN(CCN(C(=O)C2CCCCC2)c2ccccn2)CC1`, the result in assay [6], in assay [7], in [8], in [9], in assay [10] and in [16] was inactive. For the same molecule, the molecule was called inactive in assay [13]. Moreover, the fold change in [14] (setting [18]) was 0.953 (inactive) and 0.872 (inactive); in [14] (setting [19]), 0.882 and 0.761. In addition, the cell count in [14] (setting [20]) was 8900 and 8750; in assay [14] (setting [21]), 9340 and 10000. Moreover, the z-score was -0.378 (inactive) in assay [15] (setting [22]) and 0.432 in assay [15] (setting [23]).

For `Cc1ccc(C(=O)Nc2cccc(C(F)(F)F)c2)cc1-c1ccc2nc(NCCN3CCOCC3)ncc2c1`, the AC50 in assay [6] was 2.35 µM (active); in assay [7], 6.62 µM (active); in assay [8], 6.62 µM (active); in assay [9], 4.69 µM (active); in assay [10], 3.72 µM (active); in [11], 2.09 µM (active). Moreover, the AC50 in [12] was 2.95 µM (active).

In the case of `Nc1cccc2c1CN([C@H]1CCC(=O)NC1=O)C2=O`, the outcome in assay [6], in assay [7], in assay [8], in [9], in [10] and in assay [12] was inactive. In addition, the call in assay [13] was inactive.

For the molecule `COc1ccc2c3n(c(=NC(=O)c4cccnc4)nc2c1OC)CCN3`, the AC50 is 1.05 µM (active) in [6]; 13.2 µM (active) in assay [7]; 8.33 µM (active) in assay [8]; 1.05 µM (active) in [9]; 0.742 µM (active) in assay [10]; 0.59 µM (active) in assay [11]. Also, the molecule was classed as inactive in assay [13]. Also, the SSMD in assay [17] is -0.125. The molecule also showed a cell count in assay [17] of 7610. Besides, the plate-normalised HSF1 focus index in [17] is 0.991 (inactive).

Regarding `Cc1ccc(C(=O)Nc2cccc(C(F)(F)F)c2)cc1Nc1nc(-c2cccnc2)nc2c1cnn2C`, the AC50 in assay [6] is 16.6 µM (active); in [8], 18.7 µM (active); in [9], 16.6 µM (active); in assay [10], 18.6 µM (active); in assay [16] it was 23.5 µM (active); in assay [12], 20.9 µM (active). For the same molecule, the call in assay [7] and in assay [13] was inactive. Also, the fold change is 1.02 (inactive) in [14] (setting [18]) and 1.01 in assay [14] (setting [19]). Besides, the cell count in assay [14] (setting [20]) is 4020; in [14] (setting [21]), 3950. In addition, the z-score in [15] (setting [22]) was -0.539; in [15] (setting [23]), 2.14.

Consider `COc1nccc(-c2c(-c3ccc(F)cc3)ncn2C2CCNCC2)n1`, for which the result in [6], in assay [7], in assay [8], in assay [9], in assay [10] and in assay [11] was inactive. Further, the result in assay [12] and in assay [13] was inactive.
